Assay in all cases: NCI-60 one-dose screen, 48 h (100 = growth as untreated, 0 = no growth, -100 = all killed)
One experiment has as its system SR leukemia. The conditions noted are these: 10 µM.
The next experiment relates to RPMI-8226 leukemia. The conditions noted are these: 10 µM.
The test system of another experiment is OVCAR-8 ovarian. Conditions: 10 µM.
For a further experiment, the system named is OVCAR-5 ovarian. The conditions noted are these: 10 µM.
The test system of a further experiment is OVCAR-4 ovarian. Conditions: 10 µM.
The next experiment concerns SK-OV-3 ovarian. Conditions: 10 µM.
The test system of another experiment is IGROV1 ovarian. The conditions noted are these: 10 µM.
For a further experiment, the system named is OVCAR-3 ovarian. The conditions noted are these: 10 µM.
A further experiment concerns HS 578T breast. Conditions: 10 µM.
The test system of another experiment is NCI/ADR-RES ovarian. The conditions noted are these: 10 µM.
The next experiment deals with T-47D breast. The conditions noted are these: 10 µM.
Another experiment has as its system BT-549 breast. The conditions noted are these: 10 µM.
For the next experiment, the system named is MDA-MB-435 melanoma. Conditions: 10 µM.
In another experiment the test system is SW-620 colon. The conditions noted are these: 10 µM.
For another experiment, the system named is MCF7 breast. Conditions: 10 µM unless noted.
A further experiment has as its system HCT-116 colon. The conditions noted are these: 10 µM.
For the next experiment, the system named is HCC-2998 colon. Conditions: 10 µM.
The test system of a further experiment is KM12 colon. Conditions: 10 µM.

These results are taken from PubChem BioAssay (NCI).

Compounds without any hit were thinned out: in the full panel of roughly 83,000, 20% have a hit.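 Treatment: one concentration, 48 hours, 96-well format. Scoring: percent growth, with anything below 10 considered active.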 Unmarked numbers belong to inactive results. The source made the active and inactive calls.

With `CN(C)c1ccc(S(=O)(=O)O)cc1`, the growth was 92.9% with SR leukemia; 95.6% in the experiment with RPMI-8226 leukemia; 101% in the experiment with OVCAR-8 ovarian; 93% with OVCAR-5 ovarian; 106% with OVCAR-4 ovarian; 89% with SK-OV-3 ovarian. The growth in the experiment with IGROV1 ovarian was 118%; with OVCAR-3 ovarian, 109%; with HS 578T breast, 114%; in the experiment on NCI/ADR-RES ovarian, 104%; in the experiment on T-47D breast, 87.6%; with BT-549 breast, 98.6%. For the same compound, the growth in the experiment on MDA-MB-435 melanoma was 110%; in the experiment with SW-620 colon it was 111%; in the experiment with MCF7 breast, 99.8%; with HCT-116 colon, 96%; in the experiment with HCC-2998 colon, 103%; with KM12 colon, 104%.

Consider `C=CCNc1ccccc1`, for which the growth with SR leukemia was 96.9%; with RPMI-8226 leukemia, 92.8%; in the experiment with OVCAR-8 ovarian, 107%; in the experiment with OVCAR-5 ovarian, 106%; in the experiment with OVCAR-4 ovarian, 94%; in the experiment on SK-OV-3 ovarian it was 101%. In addition, the growth in the experiment with IGROV1 ovarian was 115%; in the experiment on OVCAR-3 ovarian, 116%; in the experiment on HS 578T breast, 110%; in the experiment with NCI/ADR-RES ovarian, 114%; in the experiment on T-47D breast, 103%; with BT-549 breast, 99%. The growth was 119% with MDA-MB-435 melanoma; 106% in the experiment on SW-620 colon; 87.4% with MCF7 breast; 92.4% in the experiment with HCT-116 colon; 109% in the experiment on KM12 colon.

As for `O=[N+]([O-])c1ccccc1N=Nc1ccc(O)cc1O`, the growth is 93% in the experiment with SR leukemia; 109% with RPMI-8226 leukemia; 104% in the experiment on OVCAR-8 ovarian; 126% in the experiment on OVCAR-5 ovarian; 99.5% with OVCAR-4 ovarian; 101% with SK-OV-3 ovarian. The growth was 92.9% with IGROV1 ovarian; 122% with OVCAR-3 ovarian; 131% with HS 578T breast; 118% in the experiment with NCI/ADR-RES ovarian; 104% in the experiment with T-47D breast; 101% in the experiment with BT-549 breast. Moreover, the growth in the experiment with MDA-MB-435 melanoma is 120%; in the experiment with SW-620 colon it was 116%; in the experiment with MCF7 breast, 94.7%; with HCT-116 colon it was 100%; in the experiment with KM12 colon it was 110%.

As for `CCOC(=O)Nc1nn[nH]n1`, the growth in the experiment with SR leukemia is 103%; with RPMI-8226 leukemia, 106%; with OVCAR-8 ovarian it was 111%; in the experiment with OVCAR-5 ovarian, 92.3%; in the experiment with OVCAR-4 ovarian, 111%; with SK-OV-3 ovarian, 116%. The growth in the experiment with IGROV1 ovarian was 110%; with OVCAR-3 ovarian, 103%; with HS 578T breast, 93.7%; in the experiment with NCI/ADR-RES ovarian, 103%; with T-47D breast, 113%; in the experiment on BT-549 breast, 106%. The growth in the experiment on MDA-MB-435 melanoma is 111%; with SW-620 colon it was 90.2%; with MCF7 breast it was 103%; in the experiment on HCT-116 colon, 107%; in the experiment with KM12 colon, 106%.

Take `CN(C)c1ccc(CNC(C(=O)c2ccccc2)c2ccccc2)cc1` (centres undefined): the growth was 90.8% in the experiment on SR leukemia; 94.4% in the experiment with RPMI-8226 leukemia; 95.9% in the experiment with OVCAR-8 ovarian; 110% with OVCAR-5 ovarian; 99.1% in the experiment on OVCAR-4 ovarian; 103% with SK-OV-3 ovarian. In addition, the growth in the experiment with IGROV1 ovarian was 98.2%; in the experiment on OVCAR-3 ovarian, 114%; in the experiment with HS 578T breast it was 46.1%; with NCI/ADR-RES ovarian, 101%; with T-47D breast, 98.9%; in the experiment with BT-549 breast, 98%. Also, the growth was 107% with MDA-MB-435 melanoma; 101% in the experiment on SW-620 colon; 107% in the experiment with MCF7 breast; 50.8% in the experiment on HCT-116 colon; 106% with HCC-2998 colon; 98.6% in the experiment on KM12 colon.

Consider `O=C(O)c1cc([N+](=O)[O-])ccc1Cl`, for which the growth with SR leukemia was 88.4%; in the experiment with RPMI-8226 leukemia, 88.8%; in the experiment on OVCAR-8 ovarian, 96.1%; with OVCAR-5 ovarian, 104%; in the experiment with OVCAR-4 ovarian, 107%; in the experiment on SK-OV-3 ovarian, 106%. Moreover, the growth with IGROV1 ovarian is 117%; in the experiment with OVCAR-3 ovarian, 115%; in the experiment on HS 578T breast, 119%; with NCI/ADR-RES ovarian, 103%; in the experiment with T-47D breast, 99.6%; in the experiment on BT-549 breast, 97.1%. In addition, the growth is 107% in the experiment with MDA-MB-435 melanoma; 98.5% with SW-620 colon; 88% in the experiment with MCF7 breast; 102% in the experiment with HCT-116 colon; 97% in the experiment with HCC-2998 colon; 95% in the experiment on KM12 colon.

Regarding `Cc1cc(C(O)(c2ccc(Nc3ccccc3)cc2)c2ccc(Nc3ccc(S(=O)(=O)O)cc3)cc2)ccc1N` (centres undefined), the growth in the experiment on SR leukemia is 7.14% (active); with RPMI-8226 leukemia, -28.8% (active); in the experiment on OVCAR-8 ovarian, 6.11% (active); with OVCAR-5 ovarian it was -65.8% (active); in the experiment on OVCAR-4 ovarian it was -5.82% (active); in the experiment on SK-OV-3 ovarian it was 31.3%. The growth was 5.51% (active) with IGROV1 ovarian; -29.1% (active) with OVCAR-3 ovarian; 1.91% (active) in the experiment with HS 578T breast; 18.8% in the experiment on NCI/ADR-RES ovarian; -5.86% (active) in the experiment with T-47D breast; 22.6% in the experiment with BT-549 breast. Moreover, the growth in the experiment with MDA-MB-435 melanoma is -67.4% (active); in the experiment on SW-620 colon it was -32.6% (active); in the experiment with MCF7 breast, -3.23% (active); in the experiment with HCT-116 colon it was 6.56% (active); in the experiment with HCC-2998 colon it was -20.5% (active); in the experiment with KM12 colon it was 4.39% (active).

On to `CC(C)(N)COS(=O)(=O)O`, for which the growth is 103% with SR leukemia; 102% with RPMI-8226 leukemia; 102% in the experiment on OVCAR-8 ovarian; 107% with OVCAR-5 ovarian; 105% in the experiment with OVCAR-4 ovarian; 96.5% in the experiment on SK-OV-3 ovarian. Also, the growth is 108% with IGROV1 ovarian; 104% with OVCAR-3 ovarian; 99.8% in the experiment on HS 578T breast; 114% with NCI/ADR-RES ovarian; 108% in the experiment on T-47D breast; 100% with BT-549 breast. In addition, the growth was 94.6% in the experiment with MDA-MB-435 melanoma; 101% in the experiment with SW-620 colon; 95.5% in the experiment on MCF7 breast; 95.4% with HCT-116 colon; 112% in the experiment on HCC-2998 colon; 99.1% with KM12 colon.

In the case of `CCCCC1(CC)COC(CCC)OC1` (centres undefined), the growth with SR leukemia is 106%; with RPMI-8226 leukemia it was 102%; with OVCAR-8 ovarian, 101%; in the experiment on OVCAR-5 ovarian, 95.9%; in the experiment on OVCAR-4 ovarian it was 115%; with SK-OV-3 ovarian, 104%. The growth in the experiment on IGROV1 ovarian was 129%; with OVCAR-3 ovarian, 108%; with HS 578T breast it was 109%; with NCI/ADR-RES ovarian, 105%; in the experiment with T-47D breast, 104%; with BT-549 breast, 106%. Moreover, the growth in the experiment with MDA-MB-435 melanoma is 118%; in the experiment with SW-620 colon it was 110%; in the experiment on MCF7 breast, 96.6%; with HCT-116 colon, 98.8%; in the experiment with HCC-2998 colon, 98.1%; in the experiment on KM12 colon it was 104%.
